This note sets out measurements from article PMC6919601, “Identification of Plasmodium dipeptidyl aminopeptidase allosteric inhibitors by high throughput screening” (PLoS ONE, 2019).

In all, about 110,000 compounds went through this assay and about 230 (0.21%) showed an effect of 50% or more. The full list was thinned out, with strong results kept by preference.
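Note: 30 min substrate incubation versus DMSO and 10 µM JCP410 controls.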

For the test, the target named is DPAP1 (Plasmodium falciparum, UniProt Q8IIJ9). Description: primary screen, percent inhibition; read by cleavage of a fluorogenic dipeptide substrate; higher = more effect of the substance. Also on record: species or system P. falciparum D10 trophozoite lysates; single well.
Chain of DPAP1 (Q8IIJ9 whole entry, looked up): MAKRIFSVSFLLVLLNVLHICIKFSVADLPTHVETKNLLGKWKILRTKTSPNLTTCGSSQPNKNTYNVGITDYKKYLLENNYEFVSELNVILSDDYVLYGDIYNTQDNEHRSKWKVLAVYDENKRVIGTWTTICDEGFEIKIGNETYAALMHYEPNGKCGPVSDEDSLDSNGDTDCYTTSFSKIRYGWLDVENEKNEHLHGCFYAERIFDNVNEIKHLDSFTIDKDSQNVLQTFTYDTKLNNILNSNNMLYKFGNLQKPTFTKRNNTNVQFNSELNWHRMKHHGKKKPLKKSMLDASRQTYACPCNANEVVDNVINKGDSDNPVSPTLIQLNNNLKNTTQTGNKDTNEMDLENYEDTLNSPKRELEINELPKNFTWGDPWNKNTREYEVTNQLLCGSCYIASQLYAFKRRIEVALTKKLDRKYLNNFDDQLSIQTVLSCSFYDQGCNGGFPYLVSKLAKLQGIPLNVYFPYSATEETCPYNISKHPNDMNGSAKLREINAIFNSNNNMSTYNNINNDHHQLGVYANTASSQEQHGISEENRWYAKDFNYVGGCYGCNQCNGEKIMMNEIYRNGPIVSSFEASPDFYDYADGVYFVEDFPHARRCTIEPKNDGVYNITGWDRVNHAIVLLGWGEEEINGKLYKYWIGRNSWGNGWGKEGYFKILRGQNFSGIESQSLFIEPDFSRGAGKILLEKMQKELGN
Regarding `CC(C)Cc1c(C#N)c(N)nc2sc(C#N)c(N)c12`, the “% Inhibition @ 10 uM” value is listed as 5.2%.

For the compound `COc1ccc2nc3sc(C(=O)NCCC(C)C)cc3cc2c1`, the “% Inhibition @ 10 uM” value came to -5.98%.

`COc1ccc2nc3sc(C(=O)NCCCN4CCCC4=O)cc3cc2c1`: the “% Inhibition @ 10 uM” value came out at 84.6%.

In the case of `O=C1/C(=C\c2ccccn2)CN(Cc2ccccc2)C/C1=C\c1ccccn1`, the “% Inhibition @ 10 uM” value came out at 55.7%.

Consider `CCOC(=O)c1sc(-c2ccccc2)nc1-c1ccc([N+](=O)[O-])cc1`, for which the “% Inhibition @ 10 uM” value was 2.86%.

Consider `NC(=O)c1c(NC(=O)COc2ccccc2)sc2c1CCCCC2`, for which the “% Inhibition @ 10 uM” value is given as 1.88%.

Consider `Cc1cc(C)c2c(=O)n(CC(=O)NCCc3ccc(Cl)cc3)sc2n1`, for which the “% Inhibition @ 10 uM” value is reported as 15.6%.

For the compound `COc1ccccc1/C=C/c1nn2c(C)nnc2s1`, the “% Inhibition @ 10 uM” value is on record as 2.29%.

Take `CCOC(=O)c1c(CC(C)C)csc1NC(=O)c1ccc(C)cc1`: the “% Inhibition @ 10 uM” value is -5.9%.

With `CC(=O)N/C(=C\c1ccccc1)C(=O)Nc1ccc(Cl)cc1`, the “% Inhibition @ 10 uM” value is -6.99%.

As to `COC(=O)C1=NNC2C(=O)N(Cc3ccccc3)C(=O)C12` (centres unmarked), the “% Inhibition @ 10 uM” value is given as -0.13%.

For the compound `CCc1nn(CCCC(=O)NC2CCCCC2C)c(=O)c2cc3occc3n12` (centres unmarked), the “% Inhibition @ 10 uM” value is -0.281%.

Turning to `CC(=O)c1ccc(OCCOc2ccc(C(C)=O)cc2)cc1`, the “% Inhibition @ 10 uM” value was -6.82%.

For `COc1cccc(-c2[nH]c3c(C#N)cnn3c2NCCC(C)C)c1`, the “% Inhibition @ 10 uM” value turned out to be 76.4%.

On to `CCS(=O)(=O)N1CCC(C(=O)NCc2ccc(F)cc2Cl)CC1`, for which the “% Inhibition @ 10 uM” value is reported as -6.75%.

For the compound `COc1cc(C2NCCc3c2[nH]c2ccccc32)ccc1OC(C)C` (centres unmarked), the “% Inhibition @ 10 uM” value was 1.02%.

Regarding `N=C1S/C(=C\c2ccco2)C(=O)N1c1nccs1`, the “% Inhibition @ 10 uM” value is listed as -3.74%.

Regarding `C=CC/N=C/C1=C(O)CC(C)(C)CC1=O`, the “% Inhibition @ 10 uM” value is reported as -3.06%.

`C=CCSc1nc(N)c(C#N)c(CC)c1C#N`: the “% Inhibition @ 10 uM” value stood at 65.5%.

As to `Cc1cc2c(c(S)n1)C(=O)O/C2=C\c1c[nH]nc1-c1cccs1`, the “% Inhibition @ 10 uM” value was found to be 43.6%.

In the case of `COc1cc(-c2nnc3sc(-c4ccc(C)c(C)c4)nn23)cc(OC)c1OC`, the “% Inhibition @ 10 uM” value amounted to 29.8%.

`COc1ccc(-c2nc3scc(CCNC(=O)c4cc(OC)c(OC)c(OC)c4)n3n2)cc1`: the “% Inhibition @ 10 uM” value was 5.49%.

Take `Cc1ccc(C(C)C)c(Oc2nc3ccccn3c(=O)c2/C=C(\C#N)C(=O)NCc2ccccc2)c1`: the “% Inhibition @ 10 uM” value was -1.43%.

Take `CCOC(=O)c1sc(-c2ccccc2)nc1O`: the “% Inhibition @ 10 uM” value came to 66.9%.

Regarding `CCOc1ccc(OCC)c(C2C(C#N)=C(N)SC(N)=C2C#N)c1`, the “% Inhibition @ 10 uM” value stood at 23.2%.

On to `COCCOC(=O)N/C=C\c1nc(O)c2ccccc2n1`, for which the “% Inhibition @ 10 uM” value came to -4.65%.

Consider `Cc1nc2scc(C)n2c(=O)c1S(=O)(=O)NC1CCN(Cc2ccccc2)CC1`, for which the “% Inhibition @ 10 uM” value is on record as -3.32%.

In the case of `OCCN(Cc1ccccc1)CC1CC=CCC1` (centres unmarked), the “% Inhibition @ 10 uM” value was determined as 1.38%.

Turning to `CSC1=C(C#N)C2(CCCCC2)C(C#N)C(=O)N1` (centres unmarked), the “% Inhibition @ 10 uM” value is -0.736%.

In the case of `COc1cccc(C(=O)N2CCN(C(=O)CCC3CCCC3)CC2)c1`, the “% Inhibition @ 10 uM” value is reported as 0.587%.

`CCc1c(C#N)c(N)nc(SCc2ccccc2)c1C#N`: the “% Inhibition @ 10 uM” value is on record as 42.7%.

For `COCCNC(=O)C1CCCN(S(=O)(=O)N(C)C2CCCCC2)C1` (centres unmarked), the “% Inhibition @ 10 uM” value is -2.86%.
